# Where “and” joins values, the source holds several entries; their conditions need not be identical. Identical values can stand only once. Values without a mark were called inactive. Results filed as inconclusive are left out. Entries that show only a call come without a potency. Some compounds were tested as several samples or in several runs, with calls that do not always agree. Calls of active or inactive are those of the source. Unless noted, calls come from the whole dose curve; as a rule, active = well fitted curve in the direction sought with a large enough effect; inconclusive = small, poorly fitted or top-dose-only effect, or another doubt; inactive = no such curve, though single readings can be large; an effect the other way counts as inactive or inconclusive.
# Experiments:
# OV90 = experiment: Primary qHTS to identify gynecologic anti-cancer compounds using libraries of approved drugs and bioactive compounds (AID 1345084); conditions: Gynecologic cancer cell panel viability, ATPlite luminescence, 48 h; series mostly up to 57.5 µM; note: nearly all actives have a fitted effect of over 55% in size; note: potency is the fitted concentration of half-maximal effect
# Method in brief: (§1)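 Five-concentration response, 48 h; readout is ATP-driven luciferase luminescence.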
# PA-1 = experiment: as above; conditions: Gynecologic cancer cell panel viability, ATPlite luminescence, 48 h; series mostly up to 57.5 µM
# Method in brief: as §1
# SKOV3 = experiment: as above; conditions: Gynecologic cancer cell panel viability, ATPlite luminescence, 48 h; series mostly up to 57.5 µM
# Method in brief: as §1
# Tov-21-G = experiment: as above; conditions: Gynecologic cancer cell panel viability, ATPlite luminescence, 48 h; series mostly up to 57.5 µM
# Method in brief: as §1
# Tov112D = experiment: as above; conditions: Gynecologic cancer cell panel viability, ATPlite luminescence, 48 h; series mostly up to 57.5 µM
# Method in brief: as §1
# [1] = Drug repurposing screens with cells derived from glioblastoma tumor samples (AID 1345199); conditions: GBM patient neurospheres viability, ATP luminescence, 48 h; note: nearly all actives have a fitted effect of over 40% in size; note: potency is the fitted concentration of half-maximal effect
# Method in brief: (§2)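 Four patient lines of CD133+ GBM neurospheres were screened at several concentrations; hits were retested in those lines plus three slower-growing GBM lines, using 48-hour treatment and ATP-based viability.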
# [2] = target: Nuclear receptor subfamily 1 group I member 2 (Rattus norvegicus) (UniProt Q9R1A7); experiment: qHTS assay for small molecule activators of the rat pregnane X receptor (rPXR) signaling pathway (AID 651751; call rule not given here); conditions: rPXR reporter cells, luciferase (One-Glo), 24 h
# astro = experiment: Drug repurposing screens with cells derived from glioblastoma tumor samples (AID 1345199); conditions: viability, ATP luminescence, 48 h; series mostly up to 45.9 µM; note: nearly all actives have a fitted effect of over 40% in size; note: potency is the fitted concentration of half-maximal effect
# Method in brief: as §2
# [3] = qHTS assay for small molecule activators of the human pregnane X receptor (PXR) signaling pathway (AID 720659; call rule not given here)
# [4] = qHTS assay to identify inhibitors of the type 1 interferon - major histocompatibility complex class I in skeletal muscle: Counter screen cell viability and HiBit confirmation (AID 1347412); conditions: iHSKM muscle cells + IFN-b, HiBiT or CellTiter-Glo, 24 h; Potency: HiBiT; Viability, at 45.9 µM (top of the series); note: potency is the fitted concentration of half-maximal effect; nearly all actives have a fitted effect of over 60% in size
# Source text: Assay Submitter (PI): Travis B. Kinder Ph.D. & James Inglese Ph.D. Assay Development and Screening Technology Laboratory (ADST) National Center for Advancing Translational Sciences (NCATS), Rockville, MD National Institute of Health (NIH), Bethesda, Maryland Idiopathic inflammatory myopathies, collectively referred to as myositis, are a group of rare autoimmune diseases characterized by skeletal muscle inflammation, weakness, and usually accompanied by systemic pathologies of the skin, lungs, or vasculature. Current immunosuppressive therapies and glucocorticoids are often not curative and are accompanied by harsh side effects, especially in children with juvenile myositis. We initiated a drug repurposing and development program to identify more targeted, less toxic therapeutics to treat myositis. Although its cause is not known, muscle from a subset of patients have an abundance of the inflammatory type 1 interferon (IFN) and a down-stream product major histocompatibility complex class I (MHC class I), which are both thought to contribute to damage and weakness. We conducted quantitative high throughput screening on 6,576 compounds (4,679 unique) through a series of cell-based assays to identify those that inhibit the IFN-stimulated expression of MHC class I in muscle precursor cells (myoblasts). The compound identification and evaluation strategy utilized a primary screen with reporter-tagged MHC class I in genome-engineered myoblasts, ATP content counter screen for viability, HLA-ABC immunofluorescence secondary screen, and HLA-B RT-qPCR tertiary screen. The primary screen utilized CRISPR/Cas9 genome-engineering of immortalized human myoblasts, C25cl48, where a pro-luminescent reporter HiBit was fused to the C-terminus of endogenous MHC class I allele HLA-B*08:01 (HLA-B HiBit myoblasts). HiBit is an 11 amino acid fragment of NanoLuc luminescent reporter (Promega Corporation), and when complexed to the larger LgBit fragment, the reconstituted enzyme produces light in the presence of furimazine substrate (Schwinn et al., 2018). Briefly, HLA-B HiBit myoblasts were plated into 1536-well plates, treated with 4.0 ng/ml human IFN-beta and 650 inhibitory compounds identified from primary screening in a 12-point, 1:3 titration with a high final concentration of 46 uM. Compounds were pinned into duplicate plates, with one for HiBit confirmation and one for ATP content viability assay. After 24 hrs of treatment, cells were assayed by either Nano-Glo HiBiT Lytic Detection System (Promega) or CellTiter Glo (Promega), and luminescence measured by a ViewLux 1430 Ultra HTS (Perkin Elmer). References: Schwinn MK, Machleidt T, Zimmerman K, Eggers CT, Dixon AS, Hurst R, Hall MP, Encell LP, Binkowski BF, Wood K V. 2018. CRISPR-Mediated Tagging of Endogenous Proteins with a Luminescent Peptide. ACS Chem Biol 13:467-474. doi:10.1021/acschembio.7b00549
# PROTOCOL TABLE (as described by Inglese et al., 2007) SEQUENCE No. (e.g., 1, 2, 3, etc.); […] (e.g., Cells, Incubation, Reagent, etc.); VALUE; DESCRIPTION 1a; Cells; 5 uL; Use a Multidrop Combi (Thermo Scientific) to seed 300 cells/well into 16 Greiner 1536 well white/solid bottom, high base, TC plates in 5 ul/well of iHSKM growth medium (GM) without dexamethasone into columns 1+2. […]
# [5] = at 45.9 µM (top of the series), tumour line D
# [6] = at 45.9 µM (top of the series), tumour line B
# [7] = at 46 µM (top of the series), tumour line A
# Chain of Nuclear receptor subfamily 1 group I member 2 (Rattus norvegicus) (Q9R1A7 whole entry, looked up): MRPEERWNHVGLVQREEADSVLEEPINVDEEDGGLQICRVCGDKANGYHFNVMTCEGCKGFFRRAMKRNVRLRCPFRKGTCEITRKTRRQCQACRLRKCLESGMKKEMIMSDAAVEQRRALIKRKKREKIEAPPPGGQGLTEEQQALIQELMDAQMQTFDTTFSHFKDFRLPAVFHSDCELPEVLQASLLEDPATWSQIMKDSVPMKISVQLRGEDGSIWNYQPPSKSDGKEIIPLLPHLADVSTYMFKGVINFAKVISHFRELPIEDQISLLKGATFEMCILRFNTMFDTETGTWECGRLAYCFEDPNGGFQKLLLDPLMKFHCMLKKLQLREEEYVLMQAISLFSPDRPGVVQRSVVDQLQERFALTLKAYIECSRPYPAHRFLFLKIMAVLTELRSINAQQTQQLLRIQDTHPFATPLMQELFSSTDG
smiles,measurement,setting,value
CC(C)(C)CC(C)(C)c1ccc(O)cc1,Potency,OV90,inactive
same,Potency,PA-1,inactive
same,Potency,SKOV3,inactive
same,Potency,Tov-21-G,inactive
same,Potency,Tov112D,inactive
same,"activity, negative = cell killing",[1]; [5],-15%
same,Potency,[1]; tumour line B,44.7 µM (active)
same,Potency,[1]; tumour line D,63.1 µM (active)
same,max response,[2],-11.1%
Cc1cccc(C)c1NC(=O)CN1CCCC1=O,Potency,OV90,inactive
same,Potency,PA-1,inactive
same,Potency,SKOV3,inactive
same,Potency,Tov-21-G,inactive
same,Potency,Tov112D,inactive
same,"activity, negative = cell killing",[1]; [6],-2.88%
same,"activity, negative = cell killing",[1]; [5],-0.691%
same,"activity, negative = cell killing",[1]; [7],-27.7%
same,Potency,astro,inactive
Cn1cc(C2=C(c3cn(C4CCN(Cc5ccccn5)CC4)c4ccccc34)C(=O)NC2=O)c2ccccc21,Potency,OV90,inactive
same,Potency,PA-1,inactive
same,Potency,SKOV3,inactive
same,Potency,Tov-21-G,inactive
same,Potency,Tov112D,inactive
same,"activity, negative = cell killing",[1]; [6],31.3%
same,Potency,[1]; tumour line A,2.51 µM (active)
same,Potency,[1]; tumour line D,20 µM (active)
NP(N)(=O)NC(=O)c1ccc(F)cc1,Potency,OV90,inactive
same,Potency,PA-1,inactive
same,Potency,SKOV3,inactive
same,Potency,Tov-21-G,inactive
same,Potency,Tov112D,inactive
same,"activity, negative = cell killing",[1]; [6],-10%
same,"activity, negative = cell killing",[1]; [5],-14.8%
same,"activity, negative = cell killing",[1]; [7],-25.8%
same,Potency,astro,inactive
Nc1ccncc1,Potency,OV90,inactive
same,Potency,PA-1,inactive
same,Potency,SKOV3,inactive
same,Potency,Tov-21-G,inactive
same,Potency,Tov112D,inactive
same,"activity, negative = cell killing",[1]; [6],-0.63%
same,"activity, negative = cell killing",[1]; [5],-4.86%
same,"activity, negative = cell killing",[1]; [7],-29.8%
same,Potency,astro,inactive
same,max response,[2],-1.96%
same,outcome,[3],inactive
CC(C)=CC1C(C(=O)OCc2cccc(Oc3ccccc3)c2)C1(C)C (configuration not stated),Potency,OV90,inactive
same,Potency,PA-1,inactive
same,Potency,SKOV3,inactive
same,Potency,Tov-21-G,inactive
same,Potency,Tov112D,inactive
same,"activity, negative = cell killing",[1]; [6],-17.7%
same,"activity, negative = cell killing",[1]; [5],-26.5%
same,Potency,[1]; tumour line A,12.6 µM (active)
same,Potency,astro,inactive
Cc1ccc(-c2nc3ccc(C)cn3c2CC(=O)N(C)C)cc1,Potency,OV90,inactive
same,Potency,PA-1,inactive
same,Potency,SKOV3,inactive
same,Potency,Tov-21-G,inactive
same,Potency,Tov112D,inactive
same,"activity, negative = cell killing",[1]; [6],-10.9%
same,"activity, negative = cell killing",[1]; [5],2.33%
same,"activity, negative = cell killing",[1]; [7],-24.8%
same,Potency,astro,inactive
CNC(=O)c1ccc(N2C(=S)N(c3ccc(C#N)c(C(F)(F)F)c3)C(=O)C23CCC3)cc1F,Potency,OV90,inactive
same,Potency,PA-1,inactive
same,Potency,SKOV3,inactive
same,Potency,Tov-21-G,inactive
same,Potency,Tov112D,inactive
O=C(NC(O)C(Cl)(Cl)Cl)NC(O)C(Cl)(Cl)Cl (configuration not stated),Potency,OV90,inactive
same,Potency,PA-1,inactive
same,Potency,SKOV3,inactive
same,Potency,Tov-21-G,inactive
same,Potency,Tov112D,inactive
same,"activity, negative = cell killing",[1]; [6],-10.4%
same,"activity, negative = cell killing",[1]; [5],2.45%
same,"activity, negative = cell killing",[1]; [7],-14.7%
same,Potency,astro,inactive
N[C@@H](Cc1ccc(Oc2cc(I)c(O)c(I)c2)c(I)c1)C(=O)O,Potency,OV90,inactive
same,Potency,PA-1,inactive
same,Potency,SKOV3,inactive
same,Potency,Tov-21-G,inactive
same,Potency,Tov112D,inactive
same,"activity, negative = cell killing",[1]; [6],-6.2%
same,"activity, negative = cell killing",[1]; [5],-17.5%
same,"activity, negative = cell killing",[1]; [7],-27.6%
same,Potency,astro,inactive
CC[N+](CC)(CC)CC,Potency,OV90,inactive
same,Potency,PA-1,inactive
same,Potency,SKOV3,inactive
same,Potency,Tov-21-G,inactive
same,Potency,Tov112D,inactive
same,"activity, negative = cell killing",[1]; [6],-10.8%
same,"activity, negative = cell killing",[1]; [5],-7.23%
same,"activity, negative = cell killing",[1]; [7],-23.7%
same,Potency,astro,inactive
CC1NCCOC1c1ccccc1 (configuration not stated),Potency,OV90,inactive
same,Potency,PA-1,inactive
same,Potency,SKOV3,inactive
same,Potency,Tov-21-G,inactive
same,Potency,Tov112D,inactive
same,"activity, negative = cell killing",[1]; [6],-0.55%
same,"activity, negative = cell killing",[1]; [5],7.64%
same,"activity, negative = cell killing",[1]; [7],-23.4%
same,Potency,astro,inactive
COc1ccccc1N1CCNCC1,Potency,OV90,inactive
same,Potency,PA-1,inactive
same,Potency,SKOV3,inactive
same,Potency,Tov-21-G,inactive
same,Potency,Tov112D,inactive
same,"activity, negative = cell killing",[1]; [6],-16.5%
same,"activity, negative = cell killing",[1]; [5],-3.17%
same,"activity, negative = cell killing",[1]; [7],-37.1%
same,Potency,astro,inactive
O=C(O)C(=O)c1cn(Cc2ccccc2)c2ccc(-c3ccc(OC(F)(F)F)cc3)cc12,Potency,OV90,inactive
same,Potency,PA-1,inactive
same,Potency,SKOV3,inactive
same,Potency,Tov-21-G,inactive
same,Potency,Tov112D,inactive
NCC1(CC(=O)O)CCCCC1,Potency,OV90,inactive
same,Potency,PA-1,inactive
same,Potency,SKOV3,inactive
same,Potency,Tov-21-G,inactive
same,Potency,Tov112D,inactive
same,"activity, negative = cell killing","[1]; at 21.2 µM (top of the series), tumour line B",-18.9%
same,"activity, negative = cell killing","[1]; at 21.2 µM (top of the series), tumour line D",-10.4%
same,"activity, negative = cell killing","[1]; at 21.3 µM (top of the series), tumour line A",-25.7%
same,Potency,astro,inactive
Oc1ccccc1-c1ccccc1,Potency,OV90,inactive
same,Potency,PA-1,inactive
same,Potency,SKOV3,inactive
same,Potency,Tov-21-G,inactive
same,Potency,Tov112D,inactive
same,"activity, negative = cell killing",[1]; [6],-14.5%
same,"activity, negative = cell killing",[1]; [5],-15.4%
same,"activity, negative = cell killing",[1]; [7],-19.2%
same,Potency,astro,inactive
same,max response,[2],-0.588% [middle of 4 runs]
CN1CCN(C(=O)O[C@H]2c3nccnc3C(=O)N2c2ccc(Cl)cn2)CC1,Potency,OV90,inactive
same,Potency,PA-1,inactive
same,Potency,SKOV3,inactive
same,Potency,Tov-21-G,inactive
same,Potency,Tov112D,inactive
same,"activity, negative = cell killing",[1]; [6],-4.94%
same,"activity, negative = cell killing",[1]; [5],-12.7%
same,"activity, negative = cell killing",[1]; [7],-22.2%
same,Potency,astro,inactive
C[C@@H]1O[C@@H](O[C@H]2C[C@@H](O)[C@]3(CO)[C@H]4[C@H](O)C[C@]5(C)[C@@H](C6=CC(=O)OC6)CC[C@]5(O)[C@@H]4CC[C@]3(O)C2)[C@H](O)[C@H](O)[C@H]1O,Potency,OV90,447 nM (active) and 794 nM (active)
same,Potency,PA-1,316 nM (active) and 141 nM (active)
same,Potency,SKOV3,251 nM (active) and 158 nM (active)
same,Potency,Tov-21-G,251 nM (active) and 141 nM (active)
same,Potency,Tov112D,89.1 nM (active) and 100 nM (active)
same,Potency,[1]; tumour line A,0.158 µM (active)
same,Potency,[1]; tumour line B,0.112 µM (active)
same,Potency,[1]; tumour line D,0.398 µM (active)
same,Potency,astro,316 nM (active) and 89.1 nM (active)
same,Potency,[4],70.1 nM (active) and 55.7 nM (active)
same,max response,[2],0.133%
same,outcome,[3],inactive
CCC1(C2=NCCN2)Cc2ccccc2O1 (configuration not stated),Potency,OV90,inactive
same,Potency,PA-1,inactive
same,Potency,SKOV3,inactive
same,Potency,Tov-21-G,inactive
same,Potency,Tov112D,inactive
same,"activity, negative = cell killing",[1]; [6],-22.3%
same,"activity, negative = cell killing",[1]; [5],-18%
same,Potency,[1]; tumour line A,7.08 µM (active)

# Reference: PubChem BioAssay (NCATS)
